Measured values published in PubChem BioAssay (NCI).
About 83,000 compounds went through this panel and 20% of them were active in at least one assay; those are over-represented in the sample as a whole.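 For each line, cells grew in 96-well plates with the test compound present at a single concentration for 48 hours.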 Calls of active or inactive are those of the source. Rule for the calls: active = growth percent below 10; inactive = the rest.

What was measured:
Test in all cases: NCI-60 one-dose screen, 48 h (100 = growth as untreated, 0 = no growth, -100 = all killed)
Conditions in all cases: 10 µM unless noted
[1] = system: NCI-H23 lung
[2] = system: NCI-H226 lung
[3] = system: NCI-H322M lung
[4] = system: HOP-62 NSCLC
[5] = system: NCI-H460 lung
[6] = system: HOP-92 NSCLC
[7] = system: NCI-H522 lung
[8] = system: A549/ATCC NSCLC
[9] = system: 786-0 renal
[10] = system: COLO 205 colon

Measured: growth

COc1cc(C(=O)c2cc(C(C)=O)c3ccc(C)cn23)cc(OC)c1OC
inactive: [1] 48.9% | [2] 66.3% | [3] 66% | [4] 52.4% | [5] 15.9% | [6] 97% | [7] 38.4% | [8] 46.7% | [9] 50.5% | [10] 39.8%

CN1CCN(Cc2ccc(NC(=O)c3cncc(C#Cc4cnc5ccc(N6CCOCC6)nn45)c3)cc2C(F)(F)F)CC1
active: [1] -65.9% | [2] -62.3% | [3] -11.3% | [4] -79.7% | [5] -80.6% | [6] -25.6% | [7] -79.2% | [8] -84.9% | [9] -80.7% | [10] -87.3%

COC(=O)CCCNCCCn1ccc2cc(NCc3cccc(-c4ccccc4)c3C)ccc21
inactive: [1] 61.9% | [2] 69.7% | [3] 97.6% | [4] 81.9% | [5] 81.8% | [6] 22.3% | [7] 91.7% | [8] 84.9% | [9] 74.2% | [10] 64.4%

O=C(Nc1cccc(C(F)(F)F)c1)N1CCN(c2cc(-c3cn(-c4ccccc4)nc3-c3cccc(O)c3)ccn2)CC1
inactive: [1] 37.7% | [2] 30.3% | [3] 73.9% | [4] 91.3% | [5] 63.4% | [6] 35.7% | [7] 31% | [8] 44.8% | [9] 54.6% | [10] 60%

CC1(C)CC[C@]23CC[C@]4(C)[C@H](CC[C@@H]5[C@@]6(C)CC[C@H](NCO)C(C)(C)[C@@H]6CC[C@]54C)[C@H]2[C@H]1OC3
active: [5] -41.1% | [10] -48.5%
inactive: [1] 55.7% | [2] 97.2% | [3] 84.2% | [4] 79.8% | [6] 40.1% | [7] 101% | [8] 60.5% | [9] 64.3%

O=S(=O)(NCCCNc1nccc(-c2[nH]c(-c3ccccc3)nc2-c2ccc(F)c(O)c2)n1)c1ccccc1
inactive: [1] 96.5% | [2] 99.4% | [3] 117% | [4] 120% | [5] 87.3% | [6] 105% | [7] 91.2% | [8] 98.3% | [9] 113% | [10] 95.5%

CC1=C(SCC(=O)OCCCCCC(C)C)C(=O)c2ccccc2C1=O
inactive: [1] 89% | [2] 93.8% | [3] 100% | [4] 106% | [5] 102% | [6] 85% | [7] 68.4% | [8] 105% | [9] 99.9% | [10] 125%

CCCNNC(=O)c1ccc(-c2ccc(NC(=O)CCCCCCC(=O)N[C@H](C(=O)N3C[C@H](O)C[C@H]3C(=O)N[C@@H](C)c3ccc(-c4scnc4C)cc3)C(C)(C)C)cc2)cc1
active: [6] -26.7% | [10] -31.1%
inactive: [1] 37.3% | [2] 46.5% | [3] 34.7% | [4] 27.8% | [5] 31.8% | [7] 10% | [8] 72.4% | [9] 36.9%

O=C(/C=C/c1cccc(Br)c1)c1cccc(OCCCCOc2cccc(C(=O)/C=C/c3cccc(Br)c3)c2)c1
inactive: [1] 98% | [2] 103% | [3] 103% | [4] 107% | [5] 100% | [6] 115% | [7] 98.1% | [8] 98.8% | [9] 106% | [10] 115%

O=C(CCCCCCNC(=O)C(O)(O)C(F)(F)F)Nc1ncc(-c2ccccc2)s1
inactive: [2] 14.9% | [9] 17.1%
active: [1] -1.99% | [3] 3.47% | [4] -6.52% | [5] 2.92% | [6] -19.4% | [7] -38.1% | [8] -12.9% | [10] -73.3%

C#CCN(C)CCCOc1ccc(NC(=O)CCCCCCCCC(=O)NO)cc1Cl
inactive: [1] 54.2% | [2] 73.2% | [3] 92.2% | [4] 77.6% | [5] 81.8% | [6] 64.8% | [7] 51.9% | [8] 72.9% | [9] 87.9% | [10] 76.1%

NS(=O)(=O)c1ccc(Nc2nc(N/N=C/c3ccc4c(c3)OCO4)nc(Nc3ccccc3)n2)cc1
inactive: [1] 25.1% | [2] 65% | [3] 61.3% | [4] 29% | [6] 66% | [7] 60.8% | [8] 74.7% | [9] 61.1% | [10] 49.7%
active: [5] 2.83%

CCOC(=O)c1ccc(NC2=CC(=O)C(C)=C(C)C2=O)cc1
inactive: [1] 51% | [2] 95.6% | [3] 104% | [4] 70.5% | [5] 98.4% | [6] 113% | [7] 87.5% | [8] 117% | [9] 106% | [10] 115%

O=C(CSc1nc2ccccc2c(=O)n1-c1ccc(Cl)c(Cl)c1)Nc1ccc(S(=O)(=O)Nc2ccc(Cl)nn2)cc1
inactive: [1] 91.6% | [2] 90.9% | [3] 91.7% | [4] 87.8% | [5] 99.4% | [6] 72.5% | [7] 90% | [8] 91.9% | [9] 98.9% | [10] 94.9%

CN1CCN(CCNc2nc(-c3cccc(NS(=O)(=O)c4cccc5c(N(C)C)cccc45)c3)cs2)CC1
inactive: [1] 51.9% | [2] 66.3% | [3] 85.8% | [4] 82% | [5] 70.7% | [6] 39.7% | [7] 69.4% | [8] 69.6% | [9] 60.8% | [10] 85.6%

COc1ccc(NC2=C(Br)C(=O)C(C)=C(C)C2=O)cc1OC
active: [6] -60.8%
inactive: [1] 89.8% | [2] 88.2% | [3] 106% | [4] 104% | [5] 101% | [7] 89.6% | [8] 98.7% | [9] 106% | [10] 125%

Cc1cc(NS(=O)(=O)c2ccc(NC(=O)CSc3nc4ccccc4c(=O)n3-c3ccccc3)cc2)no1
inactive: [1] 92.2% | [2] 93.4% | [3] 83.9% | [4] 98.5% | [5] 108% | [6] 88.6% | [7] 91.9% | [8] 101% | [9] 104% | [10] 106%

Cc1cc2nc3c4cc(C#N)ccc4n(CCN(C)C)c3nc2cc1C
active: [1] -35% | [2] -21.5% | [3] -0.486% | [4] 4.29% | [5] -42.3% | [6] -19.1% | [7] -52.1% | [8] -67.2% | [9] 6.69% | [10] -82.7%

O=[N+]([O-])c1ccc(NC(=S)NNC(=S)Nc2ccc(F)cc2)cc1
inactive: [1] 89.6% | [2] 94.2% | [3] 76.9% | [4] 97% | [5] 90.9% | [6] 72.9% | [7] 70.1% | [8] 88.2% | [9] 97.3% | [10] 115%

NS(=O)(=O)c1cccc(Nc2nc(SCC(=O)c3ccc(Cl)cc3)nc3c2CCC3)c1
inactive: [1] 75.1% | [2] 87.7% | [3] 97.1% | [4] 76.3% | [5] 97.6% | [6] 63.3% | [7] 95.6% | [8] 91.7% | [9] 82.5% | [10] 109%

O=C(CCCCCCN1CC(=O)N2[C@@H](c3ccccc3Br)c3[nH]c4ccccc4c3C[C@H]2C1=O)NO
inactive: [1] 63.9% | [2] 99.7% | [3] 66.1% | [4] 61.5% | [5] 51.8% | [6] 29% | [8] 88.4% | [9] 87.3% | [10] 42.8%
active: [7] -5.74%

Cc1ccc(CSC2=C(Cl)CN(c3ccc(Cl)cc3)C2=O)cc1
inactive: [1] 105% | [2] 98.4% | [3] 104% | [4] 103% | [5] 103% | [6] 95.2% | [8] 104% | [9] 105% | [10] 129%
active: [7] -4.44%

NC1C2CCC1CN(c1cnc(C(=O)Nc3cc(F)cc4cccnc34)cn1)C2 (stereo not given)
active: [10] -0.393%
inactive: [1] 75.1% | [2] 75.7% | [3] 84.3% | [4] 81.2% | [5] 68.1% | [6] 47.9% | [7] 72.3% | [8] 68.6% | [9] 67%

N#Cc1c(-c2cccs2)cc(-c2cnccn2)nc1SCC(=O)N/N=C/c1cccs1
inactive: [1] 56.6% | [2] 68.9% | [3] 73.1% | [4] 38.8% | [5] 20.8% | [6] 30.1% | [7] 73.1% | [8] 19.4% | [9] 16.6% | [10] 53.5%

O=C(CSc1nc2ccccc2c(=O)n1-c1ccccc1)N/N=C/c1ccc(Oc2ccc(Br)cc2)cc1
inactive: [1] 49.9% | [2] 77.6% | [3] 86.8% | [4] 63.9% | [5] 28% | [6] 73% | [7] 48.5% | [8] 42.2% | [9] 46% | [10] 44.4%

CN1CCN(Cc2ccc(NC(=O)c3cncc(C#Cc4cnc5ccc(OCC(F)F)nn45)c3)cc2C(F)(F)F)CC1
active: [1] -51.2% | [2] -62.6% | [3] -35.4% | [4] -76.6% | [5] -85% | [6] -30.7% | [7] -75.9% | [8] -61.6% | [9] -90.3% | [10] -87.7%
